Results taken from PubChem BioAssay (Tox21).
Results filed as inconclusive are left out. Active and inactive are the calls of the source. Unless noted, the call rests on the fitted dose curve; in most records, active means well fitted curve in the direction sought with a large enough effect in the repeat runs; inconclusive means weak or mixed curves; inactive means no such curve, though single readings can be large; an effect the other way counts as inactive or inconclusive.

Experiments:
[1] = qHTS assay to identify small molecule antagonists of the constitutive androstane receptor (CAR) signaling pathway - cell viability counter screen (AID 1224837); further: nearly all actives have a fitted effect of over 45% in size
Procedure, shortened: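 To flag cytotoxic false antagonists, HepG2 hCAR/CYP2B6-2.2kb cells were treated 23 hr with 15-concentration compound series and 50 nM CITCO at 37 C/5% CO2; CellTiter-Fluor fluorescence was the measured end point.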

[2] = biological target: Nuclear receptor subfamily 1 group I member 3 (Homo sapiens) (UniProt Q14994); assay: qHTS assay to identify small molecule antagonists of the constitutive androstane receptor (CAR) signaling pathway (AID 1224838);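 further: HepG2 cells stably expressing hCAR with CYP2B6 luciferase reporter stimulated by CITCO; nearly all actives have a fitted effect of over 40% in size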
Sequence of Nuclear receptor subfamily 1 group I member 3 (Homo sapiens) (Q14994 whole entry, looked up): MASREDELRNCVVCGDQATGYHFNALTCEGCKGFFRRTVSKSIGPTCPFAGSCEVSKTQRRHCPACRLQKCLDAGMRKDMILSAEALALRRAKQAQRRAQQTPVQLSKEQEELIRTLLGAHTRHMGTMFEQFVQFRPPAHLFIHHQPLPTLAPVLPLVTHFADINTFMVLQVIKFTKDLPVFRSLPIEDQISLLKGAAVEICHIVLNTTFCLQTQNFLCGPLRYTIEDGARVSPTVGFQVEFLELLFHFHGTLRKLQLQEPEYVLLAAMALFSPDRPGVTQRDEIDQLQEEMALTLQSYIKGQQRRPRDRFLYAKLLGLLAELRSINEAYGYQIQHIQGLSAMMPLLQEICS
Procedure, shortened: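 Human hepatoma HepG2 cells expressing hCAR and a CYP2B6 promoter (2.2 kb) luciferase construct; compound titration (15 points) with 50 nM CITCO final, 24 h at 37 C/5% CO2; luminescence via ONE-Glo after 30 min at room temperature.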

[3] = biological target: Nuclear receptor subfamily 1 group I member 3 (Homo sapiens) (UniProt Q14994); assay: qHTS assay to identify small molecule agonists of the constitutive androstane receptor (CAR) signaling pathway (AID 1224839);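 further: HepG2 cells stably carrying human CAR and a CYP2B6 luciferase reporter; nearly all actives have a fitted effect of over 15% in size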
Procedure, shortened: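 Using human hepatoma HepG2 cells engineered with hCAR and a CYP2B6-2.2kb reporter, 15-concentration compound series were incubated 24 h alongside PK11195 at 0.75 uM final, with luminescence quantified afterwards.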

[4] = qHTS assay to identify small molecule antagonists of the estrogen related receptor signaling pathway with the pleiotropic PPARgamma coactivator (PGC) from Tox21 10K library - cell viability counter screen (AID 1224840; active means well fitted cell-killing curve with a large enough effect in the repeat runs, not every such curve was filed as active; further: nearly all actives have a fitted effect of over 40% in size)
Procedure, shortened: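 Seeded PGC/ERR cells (2,000/well, 6 h, 37 C/5% CO2) get compound by pin tool; 17.5 h incubation at 37 C; CellTiter-Fluor added, 30 min, fluorescence measured.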

[5] = qHTS assay to identify small molecule antagonists of the estrogen related receptor signaling pathway with the pleiotropic PPARgamma coactivator (PGC) from Tox21 10K library (AID 1224841; call rule not given here; further: actives are mostly falling curves and most rising ones were filed inactive; nearly all actives have a fitted effect of over 50% in size)
Procedure, shortened: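 Test chemicals dissolved in DMSO were applied to pre-incubated (6 h) PGC/ERR cells at 2,000 cells/well for an 18 h, 37 C treatment; reporter luminescence was then read using One-Glo.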

[6] = qHTS assay to identify small molecule agonists of the estrogen related receptor signaling pathway with the pleiotropic PPARgamma coactivator (PGC) from Tox21 10K library (AID 1224842); further: nearly all actives have a fitted effect of over 15% in size
Procedure, shortened: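 Luminescence from One-Glo (30 min, room temperature) measured after PGC/ERR cells had 18 h at 37 C with pinned compound (23 nL in DMSO). Cells had been seeded at 2,000 per well and pre-incubated 6 h.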

[7] = biological target: Thyrotropin receptor (Homo sapiens) (UniProt P16473); assay: qHTS assay to identify small molecule agonists of the thyroid stimulating hormone receptor (TSHR) signaling pathway (AID 1224843; calls by dose curve; further: nearly all actives have a fitted effect of over 45% in size; further: potency means the concentration at half of the fitted maximal effect)
Sequence of Thyrotropin receptor (Homo sapiens) (P16473 whole entry, looked up): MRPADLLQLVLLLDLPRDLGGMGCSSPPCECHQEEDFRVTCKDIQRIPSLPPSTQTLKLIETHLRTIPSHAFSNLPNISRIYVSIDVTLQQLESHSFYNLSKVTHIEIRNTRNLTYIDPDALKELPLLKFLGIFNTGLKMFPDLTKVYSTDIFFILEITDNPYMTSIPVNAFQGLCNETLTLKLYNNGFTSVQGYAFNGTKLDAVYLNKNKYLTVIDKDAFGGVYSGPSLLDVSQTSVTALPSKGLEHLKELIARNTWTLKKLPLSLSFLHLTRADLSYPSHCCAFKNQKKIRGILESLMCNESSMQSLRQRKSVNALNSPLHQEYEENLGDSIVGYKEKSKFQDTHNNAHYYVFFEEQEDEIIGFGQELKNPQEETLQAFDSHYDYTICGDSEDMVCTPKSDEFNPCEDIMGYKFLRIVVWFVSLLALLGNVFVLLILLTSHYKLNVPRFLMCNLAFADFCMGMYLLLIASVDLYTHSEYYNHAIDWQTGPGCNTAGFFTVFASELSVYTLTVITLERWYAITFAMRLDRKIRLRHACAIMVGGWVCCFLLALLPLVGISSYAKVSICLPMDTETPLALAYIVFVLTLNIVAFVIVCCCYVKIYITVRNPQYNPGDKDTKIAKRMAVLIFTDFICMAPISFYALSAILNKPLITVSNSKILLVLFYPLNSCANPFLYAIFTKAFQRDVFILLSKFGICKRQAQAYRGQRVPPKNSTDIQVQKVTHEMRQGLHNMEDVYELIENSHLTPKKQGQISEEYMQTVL
Procedure, shortened: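 Agonist activity read as cAMP rise via d2/cryptate HTRF competition, 1 h room-temperature detection, in HEK293 cells expressing TSHR. Fifteen-point titrations, each run in triplicate, with a 30 min room-temperature incubation beforehand.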

[8] = qHTS assay to identify small molecule agonists of the hypoxia (HIF-1) signaling pathway - cell viability counter screen (AID 1224844; calls by dose curve; further: nearly all actives have a fitted effect of over 50% in size)
Procedure, shortened: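 HRE-bla ME-180; 0.5% dFBS; cpd 17 h, 37C, 5% CO2; CellTiter-Glo lum., 30 min RT, post-FRET read, same wells.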

[9] = qHTS assay to identify small molecule agonists of H2AX (AID 1224845; active means well fitted activation curve with a large enough effect in the signal ratio in the repeat runs, not every such curve was filed as active; the % refers to the signal ratio)
Procedure, shortened: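 Phospho-H2AX Ser139 measured by HTRF (ex 320 nm; em 665 and 620 nm) after 24 hr antibody incubation. Compounds, 15 concentrations, 0.76% DMSO, were applied to CHO-K1 cells for 3hr at 37C before lysis.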

[10] = qHTS assay to identify small molecule agonists of the hypoxia (HIF-1) signaling pathway (AID 1224846; active means well fitted activation curve with a large enough effect in the signal ratio in the repeat runs, not every such curve was filed as active; the % refers to the signal ratio)
Procedure, shortened: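 Reporter induction in HRE-bla ME-180 cells is taken as agonism: cells sit 5 hrs after plating, receive compounds or DMSO only, incubate 17 hrs at 37C under 5% CO2, and are loaded with CCF4-AM for beta-lactamase FRET measurement.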

[11] = qHTS assay to identify small molecule agonists of H2AX - cell viability counter screen (AID 1224847; calls by dose curve;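 further: wild-type CHO-K1 cells; top concentration of the series differs between compounds; nearly all actives have a fitted effect of over 30% in size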)
Procedure, shortened: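 After overnight plating of 1000 CHO-K1 cells per well, a 15-concentration compound series was applied for 3 hr at 37C. Luminescence from CellTiter-Glo, read following 30 min at room temperature, reflected cell viability.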

[12] = qHTS assay to identify small molecule antagonists of the estrogen related receptor (ERR) signaling pathway from Tox21 library (AID 1224848); further: nearly all actives have a fitted effect of over 50% in size; further: potency means the concentration at half of the fitted maximal effect
Procedure, shortened: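 Luciferase luminescence (ONE-Glo, 30 min room temperature) was the read-out. Cells of the NTP-supplied ERR line, 2,000 per well, were given 6 h at 37 C before compound addition in DMSO and 18 h exposure at 37 C.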

[13] = qHTS assay to identify small molecule agonists of the estrogen related receptor (ERR) signaling pathway from Tox21 library (AID 1224849; calls by dose curve; further: nearly all actives have a fitted effect of over 15% in size); conditions: ERR reporter cell line, ONE-Glo luciferase, 18 h; at 92.4 µM (top of the series) unless noted
Procedure, shortened: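 Tox21 compounds tested for ERR agonism in an NTP reporter cell line: 18 h treatment at 37 C, then ONE-Glo luminescence.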

[14] = qHTS RealTime-Glo MT Cell Viability Assay in HepG2 cells - 24 hour (AID 1224867); further: nearly all actives have a fitted effect of over 50% in size; further: potency means the concentration at half of the fitted maximal effect
Procedure, shortened: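 HepG2 cells were seeded at 600 cells/well together with NanoLuc luciferase and a cell-permeant prosubstrate, preincubated 5 h at 37 C/5% CO2, then pin-dosed with compounds in DMSO. Nonlytic luminescence from viable cells was read at each time point.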

[15] = A CellTox Green Cytotoxicity Assay to monitor cytotoxicity in HEK293 cells - 0 hour (AID 1224869); further: nearly all actives have a fitted effect of over 50% in size
Procedure, shortened: (§1)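 Tox21 screen in HEK293: membrane-impermeant cyanine dye fluoresces on binding dead-cell DNA; compound pinned 5 h post-seeding, plates held at 37 C, signal read repeatedly through 40 h.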

[16] = A CellTox Green Cytotoxicity Assay to monitor cytotoxicity in HEK293 cells - 40 hour (AID 1224871); further: nearly all actives have a fitted effect of over 45% in size; further: potency means the concentration at half of the fitted maximal effect
Procedure, shortened: as §1

[17] = qHTS RealTime-Glo MT Cell Viability Assay in HEK293 cells - 16 hour (AID 1224872); further: nearly all actives have a fitted effect of over 50% in size; further: potency means the concentration at half of the fitted maximal effect; on activity change, negative = cytotoxicity: top concentration of the series differs between compounds
Procedure, shortened: (§2)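 HEK293 cells were seeded at 600 cells/well together with NanoLuc luciferase and cell-permeant prosubstrate, preincubated 5 h at 37 C/5% CO2, then given compound in DMSO by pintool. Luminescence from viable-cell prosubstrate reduction was read repeatedly over 40 h.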

[18] = qHTS RealTime-Glo MT Cell Viability Assay in HepG2 cells - 8 hour (AID 1224873); further: nearly all actives have a fitted effect of over 55% in size
Procedure, shortened: (§3)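 Real-time viability: cells seeded at 600 per well together with NanoLuc and cell-permeant prosubstrate, compounds added after 5 h incubation. Luminescence tracked at 0, 8, 16, 24, 32 and 40 h of exposure.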

[19] = qHTS RealTime-Glo MT Cell Viability Assay in HEK293 cells - 32 hour (AID 1224868); further: nearly all actives have a fitted effect of over 50% in size; further: potency means the concentration at half of the fitted maximal effect; on activity change, negative = cytotoxic: top concentration of the series differs between compounds
Procedure, shortened: as §2

[20] = qHTS RealTime-Glo MT Cell Viability Assay in HepG2 cells - 40 hour (AID 1224870); further: nearly all actives have a fitted effect of over 50% in size
Procedure, shortened: as §3
On the % scale 0 is the no-effect control and ±100 the full control effect.

ClC/C=C\CCl
inactive: Potency [1] | Potency [2] | Potency [3] | Potency [4] | Potency [5] | Potency [6] | Potency [7] | Potency [8] | Potency [9] | outcome [10] | Potency [11] | Potency [12] | activity change, positive = activation [13] -4.37% | Potency [14] | Potency [15] | Potency [16] | Potency [17] | Potency [18]

CCCN(CCc1cccs1)[C@H]1CCc2c(O)cccc2C1
inactive: Potency [1] | Potency [2] | Potency [3] | Potency [4] | Potency [5] | Potency [6] | Potency [9] | activity change, positive = activation [13] -19.8% [at 42.5 µM] | Potency [14] | Potency [15] | Potency [20] | Potency [18]
active: Potency [7] 29.8 µM | Potency [19] 19 µM | Potency [16] 23.9 µM | Potency [17] 15.1 µM

CCOC(=O)[C@@](C)(N)Cc1ccc(O)c(O)c1
inactive: Potency [1] | Potency [2] | Potency [3] | Potency [4] | Potency [5] | Potency [6] | Potency [7] | Potency [11] | Potency [12] | activity change, positive = activation [13] -0.831% [at 42.5 µM] | Potency [14] | Potency [19] | Potency [15] | Potency [20] | Potency [16] | Potency [17]

c1cc[nH]c1
inactive: Potency [1] | Potency [2] | Potency [3] | Potency [4] | Potency [5] | Potency [6] | Potency [7] | Potency [8] | Potency [9] | outcome [10] | Potency [11] | Potency [12] | Potency [14] | Potency [19] | Potency [15] | Potency [20] | Potency [16] | Potency [17] | Potency [18]

Cc1cnccn1
inactive: Potency [1] | Potency [2] | Potency [3] | Potency [4] | Potency [6] | Potency [8] | Potency [9] | outcome [10] | Potency [11] | Potency [12] | activity change, positive = activation [13] -1.47% | Potency [14] | Potency [19] | Potency [15] | Potency [20] | Potency [16] | Potency [17] | Potency [18]

CN1CCN(C2Cc3ccccc3Sc3ccc(Cl)cc32)CC1 (centres undefined)
active: Potency [12] 26.6 µM | Potency [14] 23.9 µM | Potency [16] 21.3 µM
inactive: Potency [1] | Potency [2] | Potency [3] | Potency [4] | Potency [5] | Potency [6] | Potency [7] | Potency [11] | activity change, positive = activation [13] -28.3% [at 42.5 µM] | Potency [15]

CCN1CCN(c2cc(-c3ccc(F)cc3)c3c(n2)CCCCCC3)CC1
inactive: activity change, negative = cytotoxicity [1] 3.17% [at 19 µM] | activity, negative = inhibition [2] 16.5% [at 19 µM] | activation [3] -1.24% [at 19 µM] | viability change, negative = cytotoxic [4] 18% [at 19 µM] | activity, negative = inhibition [5] 3.89% [at 19 µM] | activation [6] -0.232% [at 19 µM] | activation [7] -12.2% [at 19 µM] | activity change, negative = cytotoxicity [8] 0.919% [at 15.8 µM] | activation [10] 1.71% [at 15.8 µM] | activity change, negative = cytotoxicity [11] -6.38% [at 31.6 µM] | activity, negative = inhibition [12] -10.2% [at 19 µM] | activity change, positive = activation [13] -5.69% [at 19 µM] | activity change, negative = cytotoxicity [14] -8.27% [at 15.8 µM] | activity change, negative = cytotoxic [19] -11.6% [at 15.8 µM] | cytotoxicity [15] -14.4% [at 15.8 µM] | activity change, negative = cytotoxic [20] -8.41% [at 15.8 µM] | cytotoxicity increase [16] 9.69% [at 15.8 µM] | activity change, negative = cytotoxicity [17] 2.72% [at 15.8 µM] | viability change, negative = cytotoxic [18] 1.26% [at 15.8 µM]
